Screening data deposited in PubChem BioAssay by several laboratories.
Compounds with a hit are over-represented: about 4.2% of the library has one in this group of screens.
MITF TRPM1 HTS: MITF TRPM1 promoter activation in melanoma cells; SK-MEL-5 TRPM1-promoter luciferase, 24 h; % of positive control, neutral wells = 0; activation, % at 12.5 µM; 300,000 tested, 0.75% active;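 active means mean activation of at least 80% with every replicate also reaching 80%; inconclusive means mean reaches 80% but some replicate falls short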;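 further: 0% = neutral control wells and 100% = parthenolide positive control wells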
AHR act: human AHR activation; P35869; AHR-responsive luciferase reporter cells, luminescence; activation, % at 5 µM; 320,000 tested, 2.5% active; AID 2796; in the data active means activation above about 47%;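 further: 0% = vehicle wells and 100% = reference agonist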
Target sequence (P35869 whole entry, looked up): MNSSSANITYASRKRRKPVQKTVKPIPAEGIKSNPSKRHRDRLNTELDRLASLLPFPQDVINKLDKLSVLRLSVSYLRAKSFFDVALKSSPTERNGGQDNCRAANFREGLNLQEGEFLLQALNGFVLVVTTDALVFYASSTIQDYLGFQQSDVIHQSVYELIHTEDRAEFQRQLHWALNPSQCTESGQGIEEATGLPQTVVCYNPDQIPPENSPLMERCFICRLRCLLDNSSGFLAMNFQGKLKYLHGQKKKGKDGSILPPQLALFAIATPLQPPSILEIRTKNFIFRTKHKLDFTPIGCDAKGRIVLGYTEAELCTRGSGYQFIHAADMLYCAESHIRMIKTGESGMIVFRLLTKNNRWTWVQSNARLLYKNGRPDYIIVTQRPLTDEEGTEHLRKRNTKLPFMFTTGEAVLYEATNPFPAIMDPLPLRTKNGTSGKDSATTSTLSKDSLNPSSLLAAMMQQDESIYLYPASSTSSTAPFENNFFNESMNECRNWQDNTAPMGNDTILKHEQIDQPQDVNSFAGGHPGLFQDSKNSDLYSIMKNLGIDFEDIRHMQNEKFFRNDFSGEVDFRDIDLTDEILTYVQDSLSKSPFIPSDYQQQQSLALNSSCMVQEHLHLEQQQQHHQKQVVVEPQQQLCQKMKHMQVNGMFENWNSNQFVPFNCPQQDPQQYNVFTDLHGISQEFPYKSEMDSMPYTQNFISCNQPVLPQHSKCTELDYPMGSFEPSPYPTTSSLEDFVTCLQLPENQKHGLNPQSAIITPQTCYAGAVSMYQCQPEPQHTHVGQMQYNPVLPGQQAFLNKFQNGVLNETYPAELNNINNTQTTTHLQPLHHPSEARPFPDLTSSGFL
FXN GAA850 act: frataxin GAA850 promoter activation; 360,000 tested, 0.56% active; HEK293 lucGAA850 FXN promoter luciferase reporter, 24 h; percent of 10 µM SAHA response; activation, % at 6 µM;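 active means activation above the average of all compounds screened plus 3 SD, cutoff fixed separately per campaign, cut at about 7.5% in these data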;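 further: 0% = DMSO wells and 100% = 10 µM SAHA wells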
esBAF inh: blocks esBAF chromatin remodeling in mouse ES cells | 350,000 tested, 2% active | reporter increase, % at 12.5 µM | Bmi1-luciferase knock-in reporter, 24 h; 100% = twice the neutral-well signal; in the data active means activation above about 40%; inconclusive means no clear call, values can overlap the other calls;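 further: 0% = median of the plate's neutral control wells and 100% = double that signal; a rise in the Bmi1 reporter signal indicates esBAF inhibition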
Wnt bcat act: Wnt/beta-catenin pathway activation | activation, % at 9.35 µM | Wnt/beta-catenin reporter cell assay, activator, plate reader | 300,000 tested, 1.2% active; in the data active means activation above about 30%, passing the limit was not always enough; inconclusive means no clear call, values can overlap the other calls;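 further: 0% = neutral control wells and 100% = positive control wells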
Starred values were filed as active, the others as inactive.

For CCOc1ccccc1Nc1nc2ccccc2[nH]1 the results were AHR act 50*, FXN GAA850 act 2 and esBAF inh 15.
For C[C@@H]1CN([C@H](C)CO)C(=O)c2cc(C3=CCCCC3)cnc2O[C@H]1CN(C)Cc1ccncc1 the results were esBAF inh 4.
For O=C(C[C@@H]1C[C@@H]2c3cc(NC(=O)NC4CCCCC4)ccc3O[C@@H]2[C@H](CO)O1)NCc1ccccc1 the results were esBAF inh -2.
`Cn1cccc1/C=C1\CCc2ccccc2C1=O` gave MITF TRPM1 HTS 5, AHR act 21, FXN GAA850 act -2, esBAF inh -46 and Wnt bcat act 34*.
`Cc1cc(/C=C(\C#N)c2nc3ccccc3[nH]2)c(C)n1C` gave MITF TRPM1 HTS 63, AHR act 55*, FXN GAA850 act 2 and Wnt bcat act 84*.
`COc1cc2c(cc1NC(=O)c1ccc(C)c([N+](=O)[O-])c1)oc1ccccc12` gave MITF TRPM1 HTS 13, AHR act 44 and FXN GAA850 act 3.
For COc1ccc(S(=O)(=O)Nc2ccc3c(c2)C(=O)N([C@@H](C)CO)C[C@@H](C)[C@H](CN(C)C(=O)Nc2ccc4c(c2)OCO4)OCCCC[C@H](C)O3)cc1 the results were esBAF inh -6.
`O=C(C[C@@H]1C=C[C@@H](NC(=O)Nc2ccc3c(c2)OCO3)[C@H](CO)O1)NCc1ccccc1` gave esBAF inh -1.
Screening CC(C)CC#Cc1ccc2c(c1)O[C@@H](CN(C)C(=O)c1cccc(F)c1)[C@H](C)CN([C@@H](C)CO)S2(=O)=O returned esBAF inh 10.
CO[C@H]1CN(C)C(=O)c2ccc(NC(=O)c3ccc4c(c3)OCO4)cc2OC[C@@H](C)N(CCC(F)(F)F)C[C@@H]1C was read as esBAF inh 5.
O=C(O)C[C@@H]1C[C@H]2c3cc(NC(=O)NC4CCCCC4)ccc3O[C@H]2[C@@H](CO)O1 was read as esBAF inh -9.
Cc1ccc(NC(=S)/N=C(\N)Nc2nc(C)c3ccccc3n2)cc1C was read as MITF TRPM1 HTS -24, AHR act 48*, FXN GAA850 act 4 and Wnt bcat act -5.
Nc1nc2ccc(C(=O)Nc3ccc(N4CCOCC4)cc3)cc2s1 was read as MITF TRPM1 HTS 6, AHR act 7, FXN GAA850 act 4, esBAF inh 51* and Wnt bcat act 9.
`COc1ccc2nc(-c3ccc(N)cc3)[nH]c2c1` gave MITF TRPM1 HTS -30, AHR act 5, FXN GAA850 act -8, esBAF inh -46 and Wnt bcat act 69*.
`Brc1ccc(-c2csc(NC3=NCCCCC3)n2)cc1` gave MITF TRPM1 HTS 24, AHR act 35, FXN GAA850 act 3 and Wnt bcat act -3.
For Cc1ccc(NC(=O)C(=O)c2c[nH]c3ccccc23)cc1 the results were FXN GAA850 act 6, esBAF inh 20 and Wnt bcat act 64*.
`Cc1ccc(SC[C@H](CC(C)C)N2CCN(C)CCC2=O)cc1` gave MITF TRPM1 HTS 53, FXN GAA850 act 3, esBAF inh 58* and Wnt bcat act 7.
`C[C@@H]1CCCCO[C@H](CN(C)C(=O)Nc2ccc(C(F)(F)F)cc2)[C@H](C)CN([C@H](C)CO)C(=O)c2cc(NS(=O)(=O)c3cccs3)ccc2O1` gave esBAF inh 0.
COc1ccc(Cl)cc1-c1nc(-c2ccc(Br)o2)no1 was read as AHR act 31, FXN GAA850 act 1, esBAF inh 51* and Wnt bcat act 6.
Screening O=C(Nc1cccc(Cl)c1)O/N=C\c1ccncc1 returned MITF TRPM1 HTS -11, AHR act 2, FXN GAA850 act 0, esBAF inh 4 and Wnt bcat act -1.
`CCC(=O)Nc1ccc2nc(C3CC3)n(Cc3ccccc3)c(=O)c2c1` gave MITF TRPM1 HTS inconclusive, AHR act -1 and FXN GAA850 act 3.
`Clc1cccc(/C=N/Nc2nnc(Cl)c3ccccc23)c1` gave MITF TRPM1 HTS 30, AHR act 50*, FXN GAA850 act 1 and esBAF inh inconclusive.
For CCCN(CCC)c1nc2ccccc2nc1C(C#N)C(=O)OCCOC (stereo not given) the results were MITF TRPM1 HTS 91*, AHR act -8, FXN GAA850 act 3 and esBAF inh -7.
O=C(O)c1ccc(N/N=C/c2cn(Cc3ccccc3F)c3ccccc23)cc1 was read as MITF TRPM1 HTS 73, AHR act -2, FXN GAA850 act 6, esBAF inh 54* and Wnt bcat act 13.
O=C(Nc1ccc(F)cc1)N[C@@H]1CC[C@H](CCNS(=O)(=O)c2cccc(Cl)c2)O[C@H]1CO was read as esBAF inh 3.
Cc1ccc2nc(N3C(=O)C(O)=C(C(=O)c4cc5ccccc5o4)C3c3cccs3)sc2c1 (stereo not given) was read as MITF TRPM1 HTS 6, AHR act 35, FXN GAA850 act 4 and esBAF inh 45*.
For O=C(C[C@@H]1CC[C@@H]2[C@H](COC[C@@H](O)CN2CC2CC2)O1)NCC1CC1 the results were esBAF inh -1.
CC(=O)Nc1cccc(Oc2ccc(-c3noc(C)n3)cc2)c1 was read as MITF TRPM1 HTS 56, AHR act 11, FXN GAA850 act 4, esBAF inh 72* and Wnt bcat act 27.
Cc1ccc2nc(SCc3nnc(-c4ccccc4Br)o3)[nH]c2c1 was read as MITF TRPM1 HTS -12, AHR act 52*, FXN GAA850 act 2, esBAF inh -6 and Wnt bcat act -4.
C[C@@H]1CCCCO[C@@H](CN(C)C(=O)Nc2cccc3ccccc23)[C@@H](C)CN([C@H](C)CO)C(=O)c2cc(NC(=O)Nc3ccc4c(c3)OCO4)ccc2O1 was read as esBAF inh 4.
Screening Cc1ccc(Cc2c(-c3ccccc3)nc3cc(C)ccn23)cc1 returned FXN GAA850 act 3, esBAF inh 42* and Wnt bcat act 1.
`C#CCn1c(=NC(=O)c2ccc(Cl)s2)sc2cccc(OC)c21` gave MITF TRPM1 HTS 65, AHR act 9, FXN GAA850 act 2, esBAF inh 50* and Wnt bcat act -6.
`CCOC(=O)/C(C#N)=C/c1ccc(-c2ccsc2C(=O)OC)o1` gave AHR act 2, FXN GAA850 act 2, esBAF inh 54* and Wnt bcat act -3.
`Cc1noc(C)c1S(=O)(=O)Nc1ccc2c(c1)C(=O)N([C@H](C)CO)C[C@H](C)[C@H](CN(C)CC1CCCCC1)O2` gave esBAF inh -1.
Screening Nn1c(COc2cccc(Cl)c2)nc2ccccc2c1=O returned MITF TRPM1 HTS 52, AHR act 58*, FXN GAA850 act 4 and esBAF inh 44*.
`C[C@@H]1CN([C@H](C)CO)C(=O)c2cc(NC(=O)CCN3CCOCC3)ccc2O[C@H]1CN(C)C(=O)Nc1ccc(C(F)(F)F)cc1` gave esBAF inh -6.
For CC1CN(Cc2csc(-c3ccc(Cl)cc3)n2)CC(C)O1 (stereo not given) the results were MITF TRPM1 HTS 21, AHR act 2, FXN GAA850 act 1, esBAF inh 47* and Wnt bcat act 3.
